{"source": "PubChem BioAssay AID1347421", "about": "(Sanford-Burnham Center for Chemical Genomics, 2020)", "note": "Over roughly 1,500 compounds, “activity” has its median near 2; the lowest 2% begin near -18. The sample holds the lowest values, similar compounds and a random draw of the others, so the mix is not that of the screen. Active and inactive are the calls of the source.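 How the source made its calls: active means inhibition of at least 40% at 10 µM; inconclusive means no clear call, values can overlap the other calls; inactive means the rest.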", "data": [{"target": "Sulfhydryl oxidase 1 (Homo sapiens) (UniProt O00391)", "sequence (O00391 whole entry, looked up)": "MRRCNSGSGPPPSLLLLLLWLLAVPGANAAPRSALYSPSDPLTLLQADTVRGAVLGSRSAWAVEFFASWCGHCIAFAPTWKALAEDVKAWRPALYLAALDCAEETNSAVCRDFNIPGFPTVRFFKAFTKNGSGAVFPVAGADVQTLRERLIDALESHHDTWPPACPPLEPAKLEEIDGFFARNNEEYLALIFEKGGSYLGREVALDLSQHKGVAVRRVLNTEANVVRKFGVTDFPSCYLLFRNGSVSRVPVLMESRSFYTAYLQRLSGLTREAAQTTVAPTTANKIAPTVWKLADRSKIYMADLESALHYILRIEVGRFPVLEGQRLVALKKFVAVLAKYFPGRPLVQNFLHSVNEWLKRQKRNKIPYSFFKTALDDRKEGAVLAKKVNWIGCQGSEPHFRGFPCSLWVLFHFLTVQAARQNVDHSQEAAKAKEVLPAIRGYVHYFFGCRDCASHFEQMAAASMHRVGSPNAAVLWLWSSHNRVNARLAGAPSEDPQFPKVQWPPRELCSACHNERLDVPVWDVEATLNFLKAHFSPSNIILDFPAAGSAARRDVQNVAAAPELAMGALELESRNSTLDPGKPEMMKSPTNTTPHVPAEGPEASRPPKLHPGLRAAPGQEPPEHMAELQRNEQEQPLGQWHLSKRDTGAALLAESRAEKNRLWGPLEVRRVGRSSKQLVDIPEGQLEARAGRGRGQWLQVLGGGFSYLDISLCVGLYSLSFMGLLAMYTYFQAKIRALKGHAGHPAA", "assay": "human QSOX1 sulfhydryl oxidase inhibition – biochemical, ROS-Glo luminescence, single concentration, confirmation (AID 1347421);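 further: 0% = DMSO wells with enzyme and 100% = wells lacking QSOX1 enzyme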", "settings": "recombinant hQSOX1, RNase A substrate, ROS-Glo H2O2 luminescence; at 10 µM", "values": [{"smiles": "Cc1nc2sccn2c1C(=O)N1CCCC(N(C)Cc2ccccc2)C1", "note": "(centres undefined)", "activity": "-0.3% (inactive)"}, {"smiles": "NC(=O)C1CCCN(C(=O)Nc2ccc(F)cc2)C1", "note": "(centres undefined)", "activity": "-0.4% (inactive)"}, {"smiles": "COc1ccc(CNCCCN2CCOCC2)cc1OCC(O)CN1CCCC1", "note": "(centres undefined)", "activity": "4.6%"}, {"smiles": "CCOc1ccc(Cl)cc1S(=O)(=O)NC(C)C", "activity": "3.5%"}, {"smiles": "C=CCNC(=O)CCc1ccc(S(=O)(=O)NC)cc1", "activity": "-11.4% (inactive)"}, {"smiles": "Cc1occc1-c1nnc2n1N=C(c1ccccc1)CS2", "activity": "-19.7% (inactive)"}, {"smiles": "COc1cc(CNCc2ccc(F)cc2)ccc1OCC(O)CN1CCOCC1", "note": "(centres undefined)", "activity": "2.4%"}, {"smiles": "O=C1CCC(C(=O)N2CCC3(C=Cc4ccccc43)CC2)CN1CCc1ccccn1", "note": "(centres undefined)", "activity": "3.8%"}, {"smiles": "CN(C)CCC1CN(C(=O)CSc2ccccc2)CCO1", "note": "(centres undefined)", "activity": "4.2%"}, {"smiles": "O=C(CCN1CCCO1)N1CCCC(N2CCN(c3cccc(C(F)(F)F)c3)CC2)C1", "note": "(centres undefined)", "activity": "-0.1% (inactive)"}, {"smiles": "CCn1c(SCC(=O)N2CCCCCC2)nc2ccccc21", "activity": "-11.6% (inactive)"}, {"smiles": "O=C(NCc1ccccc1)N1CCN(CCO)CC1", "activity": "2.5%"}, {"smiles": "Cc1ccc(NC(=O)CN2CCc3ccccc3C2)cc1", "activity": "-21.7% (inactive)"}, {"smiles": "COc1ccc(N2CCN(C3CCCN(Cc4nc5ccccc5nc4C)C3)CC2)cc1", "note": "(centres undefined)", "activity": "7.9%"}, {"smiles": "C=CCCC(=O)N1CCC2(CCCN(Cc3ccc(F)c(F)c3)C2=O)C1", "note": "(centres undefined)", "activity": "-1.3% (inactive)"}, {"smiles": "CC(C)OCCNC(=O)c1cc(COc2cccc3cccnc23)on1", "activity": "2.2%"}, {"smiles": "Cc1ccc(NC(=O)c2cc(C)c(C)o2)cc1C", "activity": "-0.4% (inactive)"}, {"smiles": "NC(=O)C1CCCN(Cc2cn(-c3ccccc3)nc2-c2ccc3c(c2)OCO3)C1", "note": "(centres undefined)", "activity": "-1.5% (inactive)"}, {"smiles": "Cc1cc(Oc2ccccc2)nc(Oc2ccc(=O)n(-c3ccccc3)n2)n1", "activity": "-9.1% (inactive)"}, {"smiles": "Cc1ccc(S(=O)(=O)N2CCC(C(=O)N3CCN(c4ccccn4)CC3)CC2)cc1", "activity": "-18.7% (inactive)"}, {"smiles": "COc1ccc(CNCCc2scnc2C)cc1OCC(O)CN(C)C(C)C", "note": "(centres undefined)", "activity": "7.8%"}, {"smiles": "CCN(CC)C(=O)C1CCCN(Cc2nc(-c3ccc(Cl)cc3)oc2C)C1", "note": "(centres undefined)", "activity": "4.3%"}, {"smiles": "CC(=O)Nc1cccc(C(=O)N2CCN(c3ccccc3)CC2)c1", "activity": "5.9%"}, {"smiles": "CCCn1cc(CN2CCOC(CCc3ccccc3)C2)c(C)n1", "note": "(centres undefined)", "activity": "-1.5% (inactive)"}, {"smiles": "COc1ccc(CNCCn2cccn2)c(OCC(O)CN2CCCC2)c1", "note": "(centres undefined)", "activity": "1.2%"}, {"smiles": "CCOC(=O)C1(CCCc2ccccc2)CCN(C(=O)CCn2cnnn2)CC1", "activity": "0.6%"}, {"smiles": "c1ccc(-c2nn3c(-c4ccco4)nnc3s2)nc1", "activity": "-4.2% (inactive)"}, {"smiles": "Cc1oc(-c2cccs2)nc1CN(C)C(C)c1cccs1", "note": "(centres undefined)", "activity": "2.7%"}, {"smiles": "OC(COc1ccccc1CNCCc1ccccn1)CN1CCSCC1", "note": "(centres undefined)", "activity": "5.9%"}, {"smiles": "O=C(NCCc1ccc(Cl)cc1)c1cccc(-n2cnnc2)c1", "activity": "-1% (inactive)"}, {"smiles": "O=C1N(CC2CC2)CCCC12CCN(Cc1cccc(-n3cccn3)c1)C2", "note": "(centres undefined)", "activity": "-0.7% (inactive)"}, {"smiles": "CCCCNC(=O)N1CCN(Cc2ccccc2Cl)CC1", "activity": "-7% (inactive)"}, {"smiles": "O=C(Nc1ccc2c(c1)OCCO2)c1ccc(=O)[nH]n1", "activity": "-1.3% (inactive)"}, {"smiles": "CC(C)(C)NC(=O)CN1C(=O)CCC1=O", "activity": "-0.4% (inactive)"}, {"smiles": "COc1ccc(F)cc1S(=O)(=O)NC(C)C", "activity": "-2% (inactive)"}, {"smiles": "COCc1ccc(C(=O)N2CCC(CCC(=O)NCc3cccnc3)CC2)o1", "activity": "4.1%"}, {"smiles": "CCn1c(CN2CCCC2)nc2ccccc21", "activity": "-5.8% (inactive)"}, {"smiles": "COc1ccc(F)c(CN2CCCC3(CCN(S(=O)(=O)N(C)C)C3)C2=O)c1", "note": "(centres undefined)", "activity": "0.3%"}, {"smiles": "COc1ccc2oc3nc(=O)c4ccccc4c-3cc2c1", "activity": "-123% (inactive)"}, {"smiles": "COc1ccc(NC(=O)NC2CC(=O)N(CC(C)(C)C)C2)c(OC)c1", "note": "(centres undefined)", "activity": "-1.6% (inactive)"}, {"smiles": "Cc1cccc(N2CCN(CC(=O)Nc3ccc(S(N)(=O)=O)cc3)CC2)c1C", "activity": "-11.2% (inactive)"}, {"smiles": "O=C(c1cc2ccccc2oc1=O)N1CCOC(CC2CCCCC2)C1", "note": "(centres undefined)", "activity": "0.4%"}, {"smiles": "C=CCn1nnnc1NCc1ccc(F)cc1", "activity": "7.4%"}, {"smiles": "O=C(Cn1nnc(-c2cccs2)n1)NCCC1=CCCCC1", "activity": "-7.9% (inactive)"}, {"smiles": "O=C(Cn1ccnc1)N(CC1CCN(C2Cc3ccccc3C2)CC1)CC1CCCO1", "note": "(centres undefined)", "activity": "7.8%"}, {"smiles": "CCN(CC)CC(=O)N1CCOC(Cc2ccccc2Cl)C1", "note": "(centres undefined)", "activity": "2.5%"}, {"smiles": "CC(C)NC(=O)C1CCN(C2CCN(C3CCSCC3)CC2)CC1", "activity": "0.2%"}, {"smiles": "O=C(CN1C(=O)CCNC1=O)N1CCC(OCc2ccccc2)CC1", "activity": "2.9%"}, {"smiles": "Cc1nc(SCC(=O)N2CCN(c3ccccc3)CC2)nc2c1CCCC2", "activity": "-19.5% (inactive)"}, {"smiles": "CCS(=O)(=O)c1ncc(CN(C)CC(O)c2ccccc2)n1Cc1ccccc1", "note": "(centres undefined)", "activity": "6.9%"}, {"smiles": "CC(=O)Oc1ccc(/C=C/c2ccc3ccccc3n2)cc1Cl", "activity": "55.2% (active)"}, {"smiles": "COCCn1c(CN(C)Cc2cccnc2)cnc1S(=O)(=O)CC(C)(C)C", "activity": "7.7%"}, {"smiles": "O=C(CCc1ccncc1)N1CCOC(Cc2ccccc2Cl)C1", "note": "(centres undefined)", "activity": "3.1%"}, {"smiles": "CCCn1c(=O)c2c(nc3n2CCN3Cc2ccco2)n(C)c1=O", "activity": "-9.9% (inactive)"}, {"smiles": "CN(C)C(=O)Nc1ccc2c(c1)CCC2", "activity": "-6.3% (inactive)"}, {"smiles": "CC(C)(C)C1(c2ccccc2)NC(=O)N(CC(=O)N2CCCCC2)C1=O", "note": "(centres undefined)", "activity": "-23.9% (inactive)"}, {"smiles": "COc1ccc(C(N)=O)cc1S(=O)(=O)NC(C)C", "activity": "-19.1% (inactive)"}, {"smiles": "CCOC(=O)c1nc(-c2ccc(F)cc2)no1", "activity": "-21.6% (inactive)"}, {"smiles": "O=C(NCCCn1nnc2ccccc21)C1CCC(=O)N(CCN2CCOCC2)C1", "note": "(centres undefined)", "activity": "-0.4% (inactive)"}, {"smiles": "CC(C)CCCC1CN(C(=O)c2ccc(N3CCN(C)CC3)cc2)CCO1", "note": "(centres undefined)", "activity": "6.6%"}, {"smiles": "COC(=O)CCCNC(=O)C1CCC(=O)N(Cc2ccccc2OC)C1", "note": "(centres undefined)", "activity": "1.6%"}, {"smiles": "COc1ccc(C(C)N(C)Cc2nc(-c3ccc(OC)cc3OC)oc2C)cc1", "note": "(centres undefined)", "activity": "5.7%"}, {"smiles": "CCOC(=O)N1CCC(N2CCOC(CC3CCCCC3)C2)CC1", "note": "(centres undefined)", "activity": "6.1%"}, {"smiles": "Cc1cc(C)c(S(=O)(=O)Nc2ncn[nH]2)c(C)c1", "activity": "-18.4% (inactive)"}, {"smiles": "O=C(CSc1nnc(-c2ccco2)o1)Nc1ccc(Br)cc1", "activity": "2.3%"}, {"smiles": "O=C(CCC1CCCN(Cc2ccccn2)C1)N1CCN(Cc2ccccc2)CC1", "note": "(centres undefined)", "activity": "-0.9% (inactive)"}, {"smiles": "C=CCn1cc(CNC2CC(=O)N(Cc3cccc(F)c3)C2)c(C)n1", "note": "(centres undefined)", "activity": "-1.3% (inactive)"}, {"smiles": "CC(C)C(=O)N1CCN(c2ccc(NC(=O)c3ccccn3)cc2)CC1", "activity": "7.7%"}, {"smiles": "Cc1oc(-c2ccccc2Cl)nc1CN(Cc1cnn(C)c1)C(C)C", "activity": "5.9%"}]}]}
